The results in this text go back to PubChem BioAssay (NCI).

Structures are written as SMILES. This is part of a sample that, as a whole, favours compounds with a hit. Of some 83,000 tested, about 20% had one in any assay.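 Testing used 96-well plates and a 48-hour single-concentration exposure. Example: -40 means 40% of the starting cells died.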 Unmarked numbers belong to inactive results. Calls of active or inactive are those of the source. How the source made its calls: active means growth percent below 10; inactive means the rest.

The assay relates to HL-60(TB) leukemia. The experiment in a line: NCI-60 one-dose screen, 48 h (100 = growth as untreated, 0 = no growth, -100 = all killed). Particulars: 10 µM unless noted.
Consider `COc1ccc(-n2cc(-c3ccccc3)c3c(SCC(=O)N/N=C/c4ccc([N+](=O)[O-])cc4)ncnc32)cc1`, for which the growth was 103%.

As for `CCOC(=O)C(CC(=O)O)=C(C(=O)OCC)C(=O)OCC`, the growth was 99.6%.

`COc1ccc(C(c2cc(OC)c(OC)c(OC)c2)N2CCCCC2)cc1` (stereo not given): the growth is 4.36% (active).

For the compound `O=C(CC(CC(=O)c1ccccc1)c1ccccn1)c1ccccc1`, the growth is 104%.

On to `O=C(/C=C/c1ccccc1)c1ccccc1O`, for which the growth is 24.1%.

As for `CCCCCCNC(=O)Oc1ccc(/C(=C(/CC)Cc2ccccc2)c2ccc(OCCCN(C)C)cc2)cc1`, the growth is 64.2%.

Regarding `O=C(Nc1ccccc1N1CCCC1=O)c1oc2ccc(F)cc2c1-c1cnn(-c2ccccc2)c1`, the growth is 84.8% [50 µM].

For the compound `N#Cc1c(-c2ccccc2)nc(SCC(=O)N2CCN(c3ccccc3)CC2)[nH]c1=O`, the growth is 62.5%.

For the compound `CC(=O)c1cc2c(cc1F)C(C)(C)CCC2(C)C`, the growth is 86.3%.

As for `C[C@@H]1CC[C@@H]2[C@@H]1[C@H](OC(=O)/C=C/c1ccccc1)[C@]1(c3ccccc3)C[C@@H](NC(=O)CO)[C@@]2(C)O1`, the growth was 97.7%.

As for `CCNc1nc(O)c(/C=C2\C=Nc3ncccc32)s1`, the growth was -22.4% (active).

As to `NC1=NC(c2cccc(Br)c2)c2sc3ccc(Cl)cc3c2N1` (stereo not given), the growth is 102%.

For `Cn1cc(-c2nc(-c3c[nH]c4ccccc34)cs2)c2cccnc21`, the growth was 6.19% (active).

On to `O=C(N/N=C/c1ccccc1Cl)c1cccc2ccccc12`, for which the growth is 127%.

As to `COc1cc(OCc2cccc(-c3ccc(C(O)c4nccs4)cc3)c2C)cc(OC)c1C=O` (stereo not given), the growth was 43.5%.

In the case of `Fc1cc2[nH]ncc2c2c3c(c(-c4cn[nH]c4C(F)(F)F)nc12)CCCC3`, the growth is -9.67% (active).

For `COc1ccc(-c2cn(-c3cccc(C(=O)/C=C/c4cc(OC)c(OC)c(OC)c4)c3)c(=O)[nH]2)cc1`, the growth was 5.72% (active).

`O=S(=O)(NCCCNc1nccc(-n2ccc3cccnc32)n1)c1ccc(Br)cc1`: the growth is 110%.

Take `Cc1ccc(N(CSc2ccc(Cl)cc2)CSc2ccc(Cl)cc2)cc1`: the growth is -46.7% (active).

Consider `CC(C)(O)c1cn(CCCCN2C(=O)C(=O)c3ccccc32)nn1`, for which the growth is 97.8%.

For the compound `C[C@H](c1nc2ccc(C#N)cc2[nH]1)[C@H]1CC[C@H]2[C@@H]3CCC4=CC(=O)CC[C@]4(C)[C@H]3CC[C@]12C`, the growth is 56.3%.

With `Cc1ccc2nc(NC(=O)CSc3nc(Nc4ccc([N+](=O)[O-])cc4)c(C#N)c(-c4ccccc4)n3)sc2c1`, the growth is 95.2%.

For the compound `CCCCCCCCCCCC(=O)NCCC[N+](C)(C)CC(=O)[O-]`, the growth was 101%.

As for `O=C1CC(SC(=S)C2CCCC2=O)C(=O)N1` (stereo not given), the growth was 97%.

In the case of `CC/C(=N/NC(N)=O)c1ccccc1`, the growth is 101%.
